Consider 104 compounds from ChEMBL document CHEMBL4513216, “Probing the Open Global Health Chemical Diversity Library for Multistage-Active Starting Points for Next-Generation Antimalarials” (ACS Infect Dis, 2020).

Out of some 69,000 compounds screened, about 8,600 (12%) showed an effect of 50% or more. This excerpt belongs to a sample that is enriched for strong results.

The test system of this test is Plasmodium berghei. Put plainly: Screen against P. berghei liver stage (PbLuc), transformed with Luciferase, at 10uM. The format is functional, HepG2. The note with it: tested at 10 uM.
Regarding `CS(=O)(=O)N[C@H]1CN(CCOCc2ccccc2)C[C@@H]1C1CC1`, the INHIBITION is listed as 15%.
The figure for `Cc1nn(C)c(N(C)C)c1CNC(C)COc1ccccc1F` (centres undefined) is 23.4%; for `CN1CCO[C@H]2CN(S(=O)(=O)c3ccc(C#N)cc3)C[C@H]21` it is 5.63%; for `CC(C)c1sc(Cl)nc1C(=O)NCc1ccncc1` it is -23%.
With `CC(C)N1CCCC1c1cc(C(F)(F)F)[nH]n1` (centres undefined), the INHIBITION is -7.7%.
With `Cc1cc(S(=O)(=O)NCC(C)(O)CN(C)C)c(F)cc1F` (centres undefined) the figure was 36.5%.
Consider `N#Cc1cnc(NCc2cccc(C(=O)N3CCCC3)c2)c(Cl)c1`, for which the INHIBITION turned out to be 57.5%.
The figure for `CN(Cc1ccccc1NCc1cccnc1)C(=O)c1cccs1` is 49.3%; for `Cc1nc(C)n(CCC(=O)N2CCc3ncc(Cl)cc3C2)n1` it is 24.4%; for `O=C(NCc1ccccc1)[C@H]1C[C@H]2CN(S(=O)(=O)C3CC3)C[C@@H]1O2` it is 31.8%.
Turning to `CC(=O)N(Cc1ncc(C)o1)C1CCN(Cc2cc(C)on2)C1` (centres undefined), the INHIBITION is on record as -16%.
In the case of `CN(CCc1ccccn1)C(=O)CCC1CCCN(S(C)(=O)=O)C1` (centres undefined), the INHIBITION was found to be 15.3%.
The figure for `CC(C)c1noc(-c2ccc(NCCCN3CCCC(O)C3)nc2)n1` (centres undefined) is 53%; for `Cc1nnsc1CN1C[C@@H]2CC[C@H]1CN(Cc1ccc(F)cc1)C2` it is 29.1%; for `Cc1cc(O)n(-c2ccccc2Cl)c(=O)c1C#N` it is 50.4%.
With `c1cnc(N2CCC3(COCc4cnc(N5CCOCC5)nc43)C2)nc1` (centres undefined) the figure was 68.3%.
For `O=C(COC[C@H]1CC[C@H]2[C@H](CCN2c2ncccn2)O1)N1CCCC1`, the INHIBITION was 1.81%.
Take `O=C(c1cccnc1)N1CCN(CC2CC2)c2ncccc2C1`: the INHIBITION amounted to -18.4%.
With `Fc1ccc(C2(NCc3ccccc3)CCOCC2)cc1` the figure was 4.48%; with `CCOCC1CN(C(=O)c2ccoc2C)Cc2cnn(C)c21` (centres undefined), 23.3%.
With `O=C1NCCN1C1CCN(CCc2cccs2)CC1` the figure was 29.5%.
Consider `Cc1cccc(C(=O)N2CCCCC2c2nc(C)cs2)n1` (centres undefined), for which the INHIBITION worked out at -21.9%.
As to `O=C(CCc1nnc2ccccn2c1=O)NCc1cccnc1`, the INHIBITION is listed as 37.3%.
The figure for `COCCNC(=O)Nc1cc2c(cc1SC)OCCO2` is 69.1%; for `CC(=O)Cc1c(C)nn(-c2cncc(N)c2)c1C` it is 11.5%.
In the case of `COCC(=O)N1CC[C@@H](N2CCOCC2)[C@@H]1Cc1cccnc1`, the INHIBITION is 27.6%.
As for `Cc1ccc(NC2CCN(C(=O)c3c(C)nn(C)c3Cl)CC2)nn1`, the INHIBITION is 1.45%.
Regarding `Cn1nccc1C(=O)N1CCC(c2ncc(Cl)cc2S(C)(=O)=O)CC1`, the INHIBITION was 30.4%.
The figure for `c1ccc(Cc2nc(C3CC3)nn2-c2ccc3c(c2)OCCO3)nc1` is -52.4%.
The figure for `CCn1ccnc1CN1CCN(CCc2ccncc2)CC1C` (centres undefined) is 24.7%.
For `Cc1n[nH]c(C2CN(Cc3nnc(C4CC4)n3C)CCO2)n1` (centres undefined), the INHIBITION is 33.7%.
In the case of `CN(Cc1ccco1)[C@@H]1CN(Cc2ccoc2)C[C@@H]2CCCO[C@@H]21`, the INHIBITION was 41.3%.
As for `CC(=O)N1CCN(CCNS(=O)(=O)c2cc(F)ccc2C)CC1`, the INHIBITION turned out to be 17.1%.
In the case of `c1ccc(OCc2cscn2)c(CNC2CCc3ncnn3C2)c1` (centres undefined), the INHIBITION stood at 3.1%.
Take `N#Cc1ccc(OC2CCN(C(=O)c3ccc4c(c3)OCO4)CC2)nc1`: the INHIBITION is on record as 40.9%.
In the case of `CCN(CC)CCNC(=O)CCc1c(C)nn(-c2ccccc2Br)c1C`, the INHIBITION worked out at 6.55%.
Turning to `CCCn1cc(-c2ccnc(NC3CCCc4ccccc43)n2)c(C)n1` (centres undefined), the INHIBITION is 72.3%.
For `COCCN(Cc1ccccc1C)c1nc(C)nc2oc(C)nc12`, the INHIBITION is 74%.
With `CN(C(=O)c1ccccc1Cl)C1CCN(c2ccccn2)CC1` the figure was 28.6%; with `COc1cccc(C(C(=O)O)N2CCC(Cn3cccn3)CC2)c1OC` (centres undefined), 19.8%.
`COc1ccc(CN2CCC3(CC2)CC(c2cccnc2)CO3)cc1` (centres undefined): the INHIBITION came to 15.4%.
With `Cc1c[nH]c(CN2CCOC(c3ccc(Cl)cc3)C2)c(C)c1=O` (centres undefined) the figure was 79.3%; with `O=C(c1ccco1)N1CCCC(c2cc(C(F)F)n3ncnc3n2)C1` (centres undefined), 14.8%; with `Cc1cc(NC(=O)N2CCC[C@@H]2CO)nn1-c1ccccc1Cl`, 30.8%.
In the case of `CC(C)c1cc(CN(C)C(=O)C(C)N2CCc3ccccc3C2)no1` (centres undefined), the INHIBITION was 63.1%.
`c1cnn(C[C@@H]2C[C@@H]3CN(CC4CC4)CC[C@@H]3N2c2nccs2)c1`: the INHIBITION is listed as 79.2%.
With `Cc1ccc(C(=O)N2C[C@@H]3CN(c4ncccn4)C[C@@H]3C2)cc1`, the INHIBITION came to -13.7%.
Take `NC(=O)c1ccc(NC(=O)Cn2cc(-c3ccccc3)ncc2=O)cc1`: the INHIBITION was 26.8%.
On to `O=C(c1ccoc1)N1CC[C@@H]2O[C@@H](COCc3ccccn3)CC[C@@H]21`, for which the INHIBITION was 53.2%.
`COCCN1C[C@@H]2CN(c3cc(OC)ncn3)CCC[C@]2(C(=O)O)C1`: the INHIBITION worked out at 57.1%.
The figure for `CCN(CC)c1ncnc2c1CCN(c1ccc(C)nn1)CC2` is 52.1%; for `CNC(=O)COC(=O)c1ccn(-c2ccc(Cl)c(Cl)c2)n1` it is 35.7%; for `CN(Cc1ccncn1)c1nccc(CCC(F)(F)F)n1` it is 59.3%.
Turning to `COC[C@H]1CC[C@@H]2[C@@H](CCN2Cc2ccco2)O1`, the INHIBITION is -6.39%.
`Cc1cc(C)n(C2CN(c3ncnc4c3CCC4)C2)n1`: the INHIBITION turned out to be 0.868%.
On to `COC(=O)CCNC(=O)c1nnn(-c2ccc(C)cc2)c1C1CC1`, for which the INHIBITION is 49.8%.
Turning to `COCCN1CCC(CNC(=O)Nc2ccc(SC(F)(F)F)cc2)C1` (centres undefined), the INHIBITION stood at 66.5%.
With `COc1cccc(CC(=O)N2CCc3ncnc(NC(C)C)c3CC2)c1`, the INHIBITION was -4.55%.
For the compound `c1cc(-c2cn[nH]c2)ccc1CN1CCNCC1`, the INHIBITION is 14.6%.
Take `COC(=O)N1CCCCC1C(=O)N1CCCN(c2ccnc(C)c2)CC1` (centres undefined): the INHIBITION is 15.9%.
For the compound `CN(C)CCN1CCN(Cc2cccs2)Cc2cccnc21`, the INHIBITION came to 7.53%.
In the case of `Cn1nc(Cn2cccn2)c2c1CN(Cc1ccoc1)C2`, the INHIBITION is reported as 20.1%.
`COc1ccc(C)cc1NC(=O)c1c(C)cn(C)c1CC(=O)O`: the INHIBITION came to -0.473%.
With `Cc1cc(C)n(CC2CN(CC(=O)N3CCNC3=O)CCO2)n1` (centres undefined), the INHIBITION is recorded as -3.7%.
As to `O=C(c1ccncc1)N1Cc2ccccc2OC2(CCOCC2)C1`, the INHIBITION is 20.5%.
The figure for `COc1nccnc1N1C[C@H]2CC[C@@H](C1)N(CC=C(C)C)C2=O` is 6.83%; for `Cc1nc(-c2nnc[nH]2)sc1C(=O)N1CCCC1Cn1cccn1` (centres undefined) it is -1.45%.
With `c1ncc2c(n1)CN(c1ncnc3[nH]ccc13)CC2` the figure was 32.7%.
On to `O=S(=O)(c1ccccc1)N1CCCC1c1cc[nH]n1` (centres undefined), for which the INHIBITION is given as 18.9%.
In the case of `O=C(Cc1cccs1)N1CC[C@H]2[C@@H]1CCC(=O)N2c1cccnc1`, the INHIBITION is on record as 30.7%.
On to `CN(Cc1ccccn1)C1CC2(CCN(Cc3cccnc3)CC2)C1`, for which the INHIBITION was determined as 33%.
Regarding `COc1ccc(NC(=O)NCc2ccnc(N(C)C)c2)cn1`, the INHIBITION is -15.1%.
With `c1csc(-c2noc(CCCN3CCCC3Cn3cncn3)n2)c1` (centres undefined) the figure was -9.76%; with `O=C(O)c1cccc(CN2CCCC(c3ccn[nH]3)C2)c1` (centres undefined), 21.45%.
Regarding `Cc1cc(C)n(CC2CCCN2C(=O)c2ccc3c(c2)OCCO3)n1` (centres undefined), the INHIBITION was found to be 15.2%.
Consider `Cc1cc(CN(C)C2CCCN(Cc3noc(C)n3)C2)no1` (centres undefined), for which the INHIBITION stood at -14.7%.
On to `O=C(NCCNS(=O)(=O)C1CCCCC1)c1ccccc1`, for which the INHIBITION is on record as 15.4%.
For the compound `CN1CCCN(C(=O)c2nc3c(o2)CN(S(C)(=O)=O)C3)CC1`, the INHIBITION is reported as 41.2%.
Regarding `COc1ccc(N2CCNC(C(N)=O)C2)cc1` (centres undefined), the INHIBITION came to 7.19%.
With `COc1cccn(CC(=O)N2CCCC3(CCCO3)CC2)c1=O` (centres undefined), the INHIBITION came out at -2.61%.
For `O=c1c(S(=O)(=O)N2CCCC2)cccn1Cc1ccccc1Cl`, the INHIBITION is 29.6%.
With `O=C(NCCCNc1ccc(C(F)(F)F)cn1)c1ccc(F)cc1` the figure was 67.3%; with `COc1cc(-c2nc(C3CC3)nn2-c2ccnc(C)c2)nc(OC)n1`, -10.2%; with `Cc1ccc(NC2CCN(C(=O)c3ccc(C(N)=O)s3)CC2)nn1`, 42%.
With `O=C(COCC(F)(F)C(F)F)N1CCC2(CCCN(CC3CC3)C2=O)C1` (centres undefined) the figure was 27.8%; with `Cc1oc(C(=O)Nc2ccccc2F)cc1S(N)(=O)=O`, 17.5%; with `CCN(C(=O)CS(=O)(=O)c1cc(OC)c(OC)cc1C)C1CC1`, 33.7%.
Regarding `CN1CC2(CCN(S(=O)(=O)C3CC3)CC2)c2ccccc21`, the INHIBITION amounted to 58.5%.
Consider `CCN1CCN(C(=O)c2cc(-c3ccc(C)o3)n[nH]2)[C@H]2CS(=O)(=O)C[C@H]21`, for which the INHIBITION is -1.04%.
As for `CN(C)CCN1CCCC12CCN(C(=O)c1cccn1C)CC2`, the INHIBITION is 20.5%.
For `Cc1[nH]ccc1C(=O)N1CCCN1C(=O)OC(C)(C)C`, the INHIBITION came to 14.3%.
Take `O=C1CC(c2ccncc2)C2(CCN(C(=O)c3cccs3)CC2)N1` (centres undefined): the INHIBITION stood at 73%.
In the case of `Cn1cncc1CN1CCC2(CC1)COCCN(S(C)(=O)=O)C2`, the INHIBITION is 4.68%.
Turning to `Cc1nc(-c2ccsc2)ccc1C(=O)NC(C)CN1CCOCC1` (centres undefined), the INHIBITION stood at -4.43%.
Turning to `COc1ccc(CC(=O)N2CC[C@@H](OC)[C@@H]2Cc2cccnc2)cc1`, the INHIBITION was found to be 38.5%.
As to `CC1(NC(=O)Cc2csc(NC(=O)c3ccccc3)n2)CCS(=O)(=O)C1` (centres undefined), the INHIBITION is -14.2%.
`Cn1ccnc1CN1CCC2(CC1)CN(Cc1ccccc1)C(=O)CO2`: the INHIBITION was 33%.
With `CCc1nnc2n1CCN(C(=O)c1ccc(-c3ccco3)[nH]c1=O)C2`, the INHIBITION is recorded as -19.6%.
Consider `COc1ccc(-c2noc(C(CC(C)C)N3CCCCC3=O)n2)cn1` (centres undefined), for which the INHIBITION was determined as 51.7%.
With `Cc1nnc(C2CCN(c3ncccn3)CC2)o1`, the INHIBITION is reported as 25.8%.
Take `COc1cccc(-c2cccc(CN3C[C@H]4CC[C@@H](C3)N(C)C4=O)c2)c1`: the INHIBITION is on record as 61%.
With `CCCNC(=O)c1ccc(NC(=O)c2cccc(OCC)c2)cc1` the figure was 23.5%.
Regarding `CCNc1ccnc(NCC2(N(C)C)CCOCC2)n1`, the INHIBITION came out at 39%.
The figure for `Cn1cc(CN2CCc3onc(COc4cccnc4)c3C2)cn1` is 7.11%.
